The whole screen tested about 360,000 compounds, of which about 3,100 (0.86%) were called active. For the sample, actives were picked, then their nearest neighbours and some compounds at random. Unmarked numbers belong to inactive results.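 How the source made its calls: active means inhibition or corrected inhibition above about 18%, plus a signal ratio from 0.5 to 1.5 (limit read from the data, passing the limit was not always enough); inactive means the rest.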
What follows are compounds tested against Neuropilin-1 (Homo sapiens) (UniProt O14786) (assay: modulators of CendR peptide binding to NRP-1, primary screen, biochemical, fluorescence polarization, uHTS (AID 602438)). Conditions: FAM-RPARPAR peptide binding to NRP-1, fluorescence polarization; at 25 µM; active compounds read high.
Sequence of Neuropilin-1 (Homo sapiens) (O14786 whole entry, looked up): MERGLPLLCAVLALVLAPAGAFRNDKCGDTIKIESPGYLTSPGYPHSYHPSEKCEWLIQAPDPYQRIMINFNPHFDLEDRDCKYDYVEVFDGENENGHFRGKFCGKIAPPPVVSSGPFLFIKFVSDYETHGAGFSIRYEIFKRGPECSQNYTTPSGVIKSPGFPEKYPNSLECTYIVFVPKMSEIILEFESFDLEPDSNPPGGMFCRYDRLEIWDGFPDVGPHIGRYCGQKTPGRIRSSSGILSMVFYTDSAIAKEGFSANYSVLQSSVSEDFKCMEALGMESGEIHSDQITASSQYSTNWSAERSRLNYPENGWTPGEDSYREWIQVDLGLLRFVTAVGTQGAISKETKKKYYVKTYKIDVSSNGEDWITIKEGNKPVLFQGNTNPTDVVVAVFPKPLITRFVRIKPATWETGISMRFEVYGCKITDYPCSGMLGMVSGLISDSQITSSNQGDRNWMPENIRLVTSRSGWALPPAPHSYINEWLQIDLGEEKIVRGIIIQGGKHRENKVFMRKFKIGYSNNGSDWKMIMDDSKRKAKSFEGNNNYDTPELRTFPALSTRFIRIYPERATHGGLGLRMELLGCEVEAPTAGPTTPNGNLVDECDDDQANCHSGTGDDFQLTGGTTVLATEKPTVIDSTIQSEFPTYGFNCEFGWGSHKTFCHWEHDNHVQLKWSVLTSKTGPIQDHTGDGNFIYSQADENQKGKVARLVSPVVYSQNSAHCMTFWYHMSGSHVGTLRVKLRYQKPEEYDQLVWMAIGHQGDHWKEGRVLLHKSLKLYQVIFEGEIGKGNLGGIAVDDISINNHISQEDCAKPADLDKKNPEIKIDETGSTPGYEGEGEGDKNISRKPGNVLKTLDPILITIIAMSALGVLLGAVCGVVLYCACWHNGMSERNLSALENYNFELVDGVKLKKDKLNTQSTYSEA
Work on `Cc1cc(=O)oc2c(C)c(OCC(=O)NCCc3ccc(S(N)(=O)=O)cc3)ccc12` yielded an inhibition of -18.3%.
`CCOC(=O)N1CCN(C(=O)Cn2cnc3ccccc3c2=O)CC1` gave an inhibition of 3.1%.
`O=C1CCN(CCCc2ccccc2)CCN1CCO` gave an inhibition of 5.5%.
Compound `Cc1cc(C(C)(C)C)cc(S(=O)(=O)Nc2ccc(C(=O)O)cc2)c1C` has an inhibition of 7.7%.
In the case of `CC(C)c1ccc(S(=O)(=O)N2CCN(C(=O)c3ccc(N4CCCC4)c([N+](=O)[O-])c3)CC2)cc1`, the inhibition was 6.8%.
Compound `CCOC(=O)C(C)n1cnc2scc(-c3ccc(C)c(C)c3)c2c1=O` (stereo unspecified) has an inhibition of 9.9%.
In the case of `CCc1nnc(NC(=O)c2ccc(S(=O)(=O)NC3CCCCC3)cc2)s1`, the inhibition was -10.5%.
`Cc1cc(C)c(C(=O)CSc2nc(C)cc(=O)[nH]2)c(C)c1` was tested, and the inhibition was 26.7% (active).
`Cc1ccc(Cl)cc1N1CCN(C(=O)c2cccc3c(=O)c(C)c(-c4ccccc4)oc23)CC1` was tested, and the inhibition was 31% (active).
In the case of `O=C1N[C@H](Cc2c[nH]c3ccccc23)COC(=O)[C@H](Cc2ccc(F)cc2)C/C=C\C[C@H]1CC(=O)N(CCO)Cc1ccccc1`, the inhibition was 22.7% (active).
`Cc1cc(=O)oc2c(C)c(OC(C)C(=O)NC3CCN(Cc4ccccc4)CC3)ccc12` (stereo unspecified) was tested, and the inhibition was 12.6%.
In the case of `COC(C[C@@H](O)C[C@@H](O)[C@H](C)OCc1ccccc1)OC`, the inhibition was 17.1%.
In the case of `CCCCNC(=O)C1(O)c2ccccc2NC(=O)N1c1ccc(Cl)cc1` (stereo unspecified), the inhibition was 3.9%.
In the case of `CCN1C(=S)N[C@@H](CCc2ccccc2)[C@H](C(=O)OC)[C@H]1C`, the inhibition was 10.2%.
In the case of `COc1cccc(N(C(=O)c2ccn[nH]2)C2(C(=O)Nc3c(C)cccc3C)CCCCC2)c1`, the inhibition was 20.6% (active).
In the case of `O=C1NC[C@@H](c2ccccc2)OC(=O)[C@H](Cc2ccc(F)cc2)CC/C=C/C[C@H]1CC(=O)N(CCO)Cc1ccccc1`, the inhibition was 23.4% (active).
With `CC(C)(C)S(=O)(=O)c1ccccc1-c1noc(-c2ccccc2)c1C(N)=O` the inhibition was 42.7% (active).
In the case of `CCOc1c2ccc(C(=O)NC3CCCc4ccccc43)cc2nn1CC` (stereo unspecified), the inhibition was 22.9% (active).
For `Cc1ccc(S(=O)(=O)N(CC(O)CN2C(=O)NC(C)(C)C2=O)c2cccc([N+](=O)[O-])c2)cc1` (stereo unspecified), the inhibition was 24.8% (active).
`CCOC(=O)CCC(NC(=O)c1ccc(CNc2nc3cc(C(F)(F)F)ccc3nc2C(=O)OCC)cc1)C(=O)OCC` (stereo unspecified) gave an inhibition of -1.5%.
For `COc1ccccc1N(CC(=O)N1CCCCC1)S(=O)(=O)c1ccccc1`, the inhibition was -3.8%.
Work on `COC(=O)c1cc(OCC(=O)NC2CCCc3ccccc32)cc(C(=O)OC)c1` (stereo unspecified) yielded an inhibition of 11.6%.
Work on `COc1cccc(CNC(=O)CN(C)S(=O)(=O)c2ccc3c(c2)c(=O)n(C)c(=O)n3C)c1` yielded an inhibition of -1.6%.
Compound `COc1ccc(Cl)cc1NC(=O)CN(C)C(=O)CCCc1c[nH]c2ccccc12` has an inhibition of 7.5%.
Work on `CCN=C1S/C(=C\c2cc(Br)ccc2OCC(=O)OCC)C(=O)N1CC` yielded an inhibition of -10.1%.
`O=S(=O)(c1ccc(Cl)cc1)c1nc(-c2ccccc2F)oc1NCCN1CCOCC1` gave an inhibition of 5.8%.
For `CCc1nc2c(OCc3ccc(C(F)(F)F)cc3)cccn2c1N(C)C(=O)CC(C)C`, the inhibition was 22.7% (active).
`Cc1ccc(NC2CCCN(C(=O)CCc3cn[nH]c3)C2)cc1C` (stereo unspecified) was tested, and the inhibition was 5.4%.
In the case of `Cc1ccc(F)c(S(=O)(=O)NC(=O)C2(C)CCN2C(=O)c2ccco2)c1` (stereo unspecified), the inhibition was 24.2% (active).
For `N#CC(C(N)=O)=C1CCC2(CC1)OCCCCO2`, the inhibition was -11%.
`O=C(O)c1ccc(NS(=O)(=O)c2ccc3c(c2)C(=O)c2cc(S(=O)(=O)Nc4ccc(C(=O)O)cc4)ccc2-3)cc1` showed an inhibition of -59.7%.
`O=[N+]([O-])/C=C/c1ccc2c(ccn2Cc2ccccc2)c1` gave an inhibition of -5.7%.
`CC(NC(=O)c1cc2cc(Cl)ccc2oc1=N)c1ccccc1` (stereo unspecified) gave an inhibition of -11%.
`Cc1sc(NC(=O)C2C3CCC(O3)C2C(=O)O)c(C(=O)OC(C)C)c1-c1ccc(Cl)cc1` (stereo unspecified) was tested, and the inhibition was 21% (active).
`O=C(c1ccccc1)c1cccn1CC(=O)N1CCN(c2ccc(F)cc2)CC1` gave an inhibition of -4.3%.
`Cc1cccc(C)c1NC(=O)C1(N(C(=O)c2ccccn2)c2ccc(O)cc2)CCCCC1` showed an inhibition of -2.4%.
`Cc1ccc(S(=O)(=O)/N=C2\C=C(NS(=O)(=O)c3ccc(C)cc3)C(=O)c3ccccc32)cc1` gave an inhibition of 24.8%.
Compound `CCOC(=O)c1cnn(Cc2ccccc2Cl)c1N` has an inhibition of -3.4%.
`CSCC[C@H](NC(=O)CCCn1nnc2ccccc2c1=O)C(=O)O` gave an inhibition of -1.8%.
Compound `CC(C)(C)OC(=O)C[C@@H]1C/C=C\C[C@@H](CC(=O)N(CCO)Cc2ccccc2)C(=O)N[C@H](Cc2ccccc2)COC1=O` has an inhibition of -9.4%.
In the case of `COC(=O)c1c(NC(=O)COC(=O)[C@@H](NS(=O)(=O)c2ccccc2)C(C)C)sc2c1CCC2`, the inhibition was -8.2%.
For `CCN(CC)CCN1C(=O)C2C(C(=O)Nc3ccc(Br)cc3)C3C=CC2(O3)C1C(=O)NC1CCCCC1` (stereo unspecified), the inhibition was 10%.
Work on `CCCC(=O)NC(Nc1ccccc1OC)C(Cl)(Cl)Cl` (stereo unspecified) yielded an inhibition of -6.4%.
In the case of `Cc1cccc(C)c1NC(=O)C(c1cccc(F)c1)N1CCN(C)CC1` (stereo unspecified), the inhibition was 1.1%.
`Cc1ccc(C2NC(=S)NC3=C2N2CCC3CC2)cc1` (stereo unspecified) showed an inhibition of 11.9%.
In the case of `CCOCc1nnc(NC(=O)CSc2ccc(C)cc2)s1`, the inhibition was -1%.

From PubChem BioAssay AID602438 (Sanford-Burnham Center for Chemical Genomics, 2012)
